Screens from PubChem.
Only some compounds are listed: those with a hit (about 2.8% of all), similar ones and a draw of the others.
FEN1 inh – blocks human flap endonuclease 1; Potency, µM (titrated, usually from 114 µM), for the others: at the highest dose activity change, negative = inhibition, hits mostly inhibitors; 390,000 tested, 0.35% active; P39748; Recombinant FEN1 flap cleavage, fluorescence, 15 min; AID 588795; further: potency means the concentration at half of the fitted maximal effect; on the % scale 0 is the no-effect control and ±100 the full control effect; nearly all actives have a fitted effect of over 65% in size
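Quantitative HTS format: each compound was titrated, incubated with 10 nM nuclease for 15 min at room temperature, then challenged with flap substrate at 50 nM final. Signal change over 15 min gave concentration–effect curves.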
POLI inh – DNA polymerase iota (human) inhibition | Q9UNA4 | Pol iota fluorescent replication assay, 10 min | Potency, µM (doses to about 115 µM), for the others: top-dose activity, negative = inhibition, most hits filed as inhibitors | 390,000 tested, 1% active; further: potency means the concentration at half of the fitted maximal effect
Target sequence (Q9UNA4 whole entry, looked up): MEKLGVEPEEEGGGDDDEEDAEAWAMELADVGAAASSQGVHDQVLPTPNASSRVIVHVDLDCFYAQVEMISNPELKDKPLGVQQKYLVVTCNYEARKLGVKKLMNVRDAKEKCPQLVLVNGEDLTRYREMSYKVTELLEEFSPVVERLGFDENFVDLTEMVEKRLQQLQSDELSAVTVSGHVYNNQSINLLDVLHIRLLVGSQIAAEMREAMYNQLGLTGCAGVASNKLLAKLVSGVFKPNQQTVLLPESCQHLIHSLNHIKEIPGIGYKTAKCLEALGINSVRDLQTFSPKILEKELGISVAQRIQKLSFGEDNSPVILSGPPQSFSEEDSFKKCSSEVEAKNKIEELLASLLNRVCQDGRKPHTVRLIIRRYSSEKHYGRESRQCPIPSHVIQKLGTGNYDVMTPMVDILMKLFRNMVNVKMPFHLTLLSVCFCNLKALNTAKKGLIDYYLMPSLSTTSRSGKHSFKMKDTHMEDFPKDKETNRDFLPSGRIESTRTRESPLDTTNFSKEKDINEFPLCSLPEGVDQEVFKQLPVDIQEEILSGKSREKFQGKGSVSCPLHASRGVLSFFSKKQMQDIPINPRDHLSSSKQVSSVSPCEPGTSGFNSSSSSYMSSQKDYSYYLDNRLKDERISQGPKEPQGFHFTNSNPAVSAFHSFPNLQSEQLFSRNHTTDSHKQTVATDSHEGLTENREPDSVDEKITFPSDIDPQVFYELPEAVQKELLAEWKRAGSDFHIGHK
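Pol iota at 10 nM preincubated 15 min with compounds at room temperature; reaction started with fluorescent substrate, 50 nM final. Fluorescence read kinetically at 0 and 10 min; buffer-only wells as negative control.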
Pol eta inh-1 – DNA polymerase eta (human) inhibition. Potency, µM (series often up to 114 µM), for inactives: at the top dose activity change, negative = inhibition, actives largely listed as inhibitors. 390,000 tested, 1.2% active. recombinant Pol eta, fluorescent DNA replication assay; further: potency means the concentration at half of the fitted maximal effect; on the % scale 0 is the no-effect control and ±100 the full control effect
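Pol eta (10 nM) was preincubated with compounds for 15 min at room temperature, after which fluorescent replication substrate (50 nM final) was added to start the reaction. Fluorescence was read kinetically at 0 and 10 min.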
Pol beta inh-1 – blocks human DNA polymerase beta activity; Potency, µM (highest dose often 114 µM), without a hit: at the top dose activity change, negative = inhibition, most hits filed as inhibitors; AID 485314; P06746; Pol beta primer extension/strand displacement, fluorescence kinetic; 340,000 tested, 1.3% active; further: potency means the concentration at half of the fitted maximal effect; on the % scale 0 is the no-effect control and ±100 the full control effect
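Enzyme-only controls used 10 nM Pol beta; buffer lacking enzyme served as negative control. Compound preincubated 15 min, then 50 nM substrate added; 0 and 10 min reads at room temperature.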
PI5P4Ka inh – PI5P4K alpha (human) kinase inhibition; P48426; PI5P4Kalpha enzyme, ADP-Glo luminescence, 60 min; hits give low values; max response, %; 330,000 tested, 1.2% active; active means max response of -50% or lower; inconclusive means between -30% and -50%; inactive means -30% or higher; further: value at the top dose of about 77 µM; on the % scale 0 is the no-effect control and ±100 the full control effect
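Quantitative HTS of the MLSMR library against PI5P4Kalpha with substrate. ATP added last at 5 microM final; room temperature, 60 minutes. Remaining ATP depleted, ADP converted and read as luminescence.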
Pol kappa inh-1 – DNA polymerase kappa (human) inhibition; purified Pol kappa, fluorescent DNA synthesis assay, 10 min; Potency, µM (highest dose often 107 µM), for the others: at the top dose activity, negative = inhibition, hits mostly inhibitors; 400,000 tested, 0.53% active; Q9UBT6; AID 588579; further: potency means the concentration at half of the fitted maximal effect; on the % scale 0 is the no-effect control and ±100 the full control effect
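Pol kappa 10 nM + cpd, 15 min RT; start w/ substrate 50 nM final; fluorescence kinetic read, 0 and 10 min. Neg ctrl: buffer, no enzyme.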
Pol beta inh-2 – Validate hits inhibiting human DNA polymerase beta; Pol beta primer extension/strand displacement, fluorescence kinetic; Potency, µM, actives largely listed as inhibitors; shares compounds with Pol beta inh-1; 250 tested, 87% active; calls by dose curve; further: potency means the concentration at half of the fitted maximal effect
Klenow inh – inhibits Klenow fragment polymerase in counter-screen. shares compounds with Pol beta inh-1. Klenow exo- polymerase counter-screen, fluorescent DNA substrate. activity change, negative = inhibition, % at 57.1 µM. 250 tested, under 10 active. AID 540300
HIV RT counter – counter-screen for DNA polymerase beta inhibitors: HIV-1 RT inhibition | shares compounds with Pol beta inh-1 | HIV-1 RT polymerase activity, counter-screen | activity % (negative = inhibition, positive = activation), % at 57.1 µM | 250 tested, under 10 active
POLB valid – validation of human DNA polymerase beta inhibitors; shares compounds with Pol beta inh-1; inhibition, % at 10 µM; 110 tested, 91% active; AID 540325; radiolabeled primer extension gel assay, phosphorimager;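 active means inhibition at 10 µM of 30% or more; inconclusive means no clear call, values can overlap the other calls; inactive means inhibition at 10 µM under 30%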
TbPGK inh – TbPGK inhibition, hit validation; shares compounds with Pol kappa inh-1; TbPGK coupled GAPDH assay, Kinase-Glo luminescence; Potency, µM (series often up to 57.5 µM), for the others: at the highest dose activity change, negative = inhibition, most hits filed as inhibitors; 500 tested, 79% active; AID 686980; further: potency means the concentration at half of the fitted maximal effect; on the % scale 0 is the no-effect control and ±100 the full control effect; nearly all actives have a fitted effect of over 65% in size
Pol iota confirm – Inhibitors of human DNA polymerase iota, confirmation; Pol iota primer extension, TAMRA/BHQ fluorescence; Potency, µM, actives largely listed as inhibitors; AID 720496; 1,500 tested, 77% active; shares compounds with Pol kappa inh-1; further: potency means the concentration at half of the fitted maximal effect
Pol kappa inh-2 – confirmation of human DNA polymerase kappa inhibitors. shares compounds with Pol eta inh-1. AID 720501. Potency, µM, most hits filed as inhibitors. purified Pol-kappa, fluorescent strand-displacement substrate. 920 tested, 76% active; further: potency means the concentration at half of the fitted maximal effect
Pol eta inh-2 – Pol eta (human) inhibition, cherry-pick confirmation | shares compounds with Pol eta inh-1 | Pol eta primer extension, TAMRA/BHQ fluorescence, 10 min | Potency, µM, most hits filed as inhibitors | 2,600 tested, 64% active; further: potency means the concentration at half of the fitted maximal effect
The depositor's hits bear a star; ? = inconclusive; . = no result given; [ ] = remark or other dose. Unless noted, the call rests on the fitted dose curve; in most records, active means well fitted curve in the direction sought with a large enough effect; inconclusive means small, poorly fitted or top-dose-only effect, or another doubt; inactive means no such curve, though single readings can be large; an effect the other way counts as inactive or inconclusive.

SMILES | FEN1 inh | POLI inh | Pol eta inh-1 | Pol beta inh-1 | PI5P4Ka inh | Pol kappa inh-1 | Pol beta inh-2 | Klenow inh | HIV RT counter | POLB valid | Pol iota confirm | Pol eta inh-2 | others
O=c1c2ccccc2sn1-c1cc(S(=O)(=O)N2CCOCC2)ccc1N1CCCC1 | -14% | -11% | -4% | -10% | . | -6% | . | . | . | . | . | .
CCCOc1ccc(/C=N/NC(=O)CN2CCCCC2)cc1OCC | 4% | 1% | -3% | 31% | 4 | -20% | . | . | . | . | . | .
CCOc1cc(/C=C(\C#N)C(=O)Nc2cccc(C(=O)O)c2)ccc1OCc1ccc(Br)cc1 | ? | 7.1µM* | ? | 10µM* | -3 | -22% | 3.5* | -21 | 5 | . | 7.5* | .
CC1CCCCC1NC(=O)COC(=O)c1c2c(nc3ccccc13)/C(=C/c1ccco1)CC2 (stereo unspecified) | ? | 3.5µM* | 8.9µM* | 11µM* | -83* | 10µM* | 18* | -27 | -5 | . | 34* | 21*
O=C(COC(=O)c1ccc(Br)o1)NC1CCCc2ccccc21 (stereo unspecified) | 9% | -26% | -8% | . | -8 | -15% | . | . | . | . | . | .
Cc1cncn1CCc1nc2c3ccccc3nc(SCC(=O)Nc3ccc(F)cc3)n2n1 | 20% | 33% | -20% | -11% | . | -4%[60.1 µM] | . | . | . | . | . | . | TbPGK inh=-14%
COc1ccc(CNC(=O)c2cc3c(-c4ccc(Cl)cc4)nn(C)c3s2)cc1 | -21% | 17% | -6% | 20% | . | 3% | . | . | . | . | . | .
CCc1ccccc1NC(=O)CSc1nc(-c2cccc(Cl)c2)nc2c1Cc1c(CO)cnc(C)c1O2 | -4% | -12% | 3% | 1% | . | -8% | . | . | . | . | . | .
COc1ccc(-c2cc(=O)oc3c(O)c(O)ccc23)cc1 | -13% | ? | 7.9µM* | 10µM* | -17 | ? | 6.3* | -9 | 17 | . | 67* | ? | TbPGK inh=9.2µM*
COc1ccc(S(=O)(=O)N2CCOCC2)cc1NC(=O)COC(=O)c1[nH]c(C)c(C(C)=O)c1C | -4% | -20% | 2% | . | -1 | -21% | . | . | . | . | . | .
CC(=O)c1ccc(NC(=O)CSc2ccsc2[N+](=O)[O-])cc1 | -4% | ? | 11µM* | 5.6µM* | -81* | ? | 22* | -29 | 18 | 99* | 42* | ? | Pol kappa inh-2=38*
CCOC(=O)c1cnc(-n2[nH]c(C)cc2=O)[nH]c1=O | -23% | 0.89µM* | ? | 3.2µM* | 2 | 8.9µM* | 32* | -30 | 8 | 89* | 27* | 11*
Cc1cc(C)n(-c2nc(Nc3ccccc3)nc(-n3nc(C)cc3C)n2)n1 | -5% | -1% | ? | 10µM* | . | -3% | ? | -37 | 23 | . | . | ?
COc1ccc(NC(=O)Cn2ncc(Cl)c(Cl)c2=O)cc1S(=O)(=O)N1CCOCC1 | -19% | 20µM* | 7.1µM* | 10µM* | -78* | 45µM* | 32* | -6 | ? | 98* | 67* | 76*
CC(C)c1c(O)c(-c2cc3c(c(C(C)C)c2O)CCC2C(C)(C)CCC[C@@]32C)cc2c1CCC1C(C)(C)CCC[C@@]21C (stereo partly specified) | . | . | . | . | . | -8%[60.1 µM] | . | . | . | . | . | .
Cc1c(O)cc2c(c1O)C(=O)CC(c1ccc(O)cc1)O2 (stereo unspecified) | ? | ? | 8.9µM* | 1.3µM* | -80* | 14µM* | 5* | -20 | 27 | . | . | ?
O=C(c1ccc(S(=O)(=O)N2CCc3ccccc3C2)cc1)N1CCCCC1 | 15% | 1% | -2% | 4% | 8 | -5% | . | . | . | . | . | .
O=C(N/N=C/c1ccco1)c1cccc(N2Cc3ccccc3C2)c1 | ? | 10µM* | 7.9µM* | 13µM* | -88* | 35µM* | 16* | -14 | 20 | . | 42* | 43* | Pol kappa inh-2=17*
O=C1c2ccccc2-c2onc3c(N4CCN(C5CCCCC5)CC4)cc(NCCO)c1c23 | -20% | 21% | 0% | 57% | . | -20% | . | . | . | . | . | .
O=C(Cn1cnc2ccccc21)N/N=C/C(Br)=C/c1ccccc1 | 1% | -41% | ? | ? | 6 | -6% | . | . | . | . | . | .
O=C(CSc1ccsc1[N+](=O)[O-])Nc1cc(F)ccc1F | ? | ? | 7.1µM* | 13µM* | -94* | 25µM* | 25* | -33 | -5 | 99* | 67* | 43* | TbPGK inh=15µM*
CCC1(CC)NC(=O)N(CC(=O)Nc2sc3c(c2C(N)=O)CCC3)C1=O | -28% | 13µM* | 25µM* | 16µM* | -70* | ? | 28* | -20 | -10 | 95* | . | ?
COc1cc(C(=O)Nc2cc(C)ccc2OCc2cc(=O)n3c(C)csc3n2)cc(OC)c1OC | -5% | 0% | 5% | 1% | . | -3%[60.1 µM] | . | . | . | . | . | .
